Screening data from PubChem.
SW480 rerep – DNA re-replication induction in SW480 cells; SW480 DNA re-replication, Hoechst DNA content imaging, 48 h; Potency, µM (titrated, usually from 46.1 µM), without a hit: top-dose re-replication activation, most hits filed as activators; 340,000 tested, 1.8% active; AID 624297; also: % of control where 0% means no effect; nearly all actives have a fitted effect of over 55% in size
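Cells (250 per well) received 23 nL compound or DMSO by pin tool and were kept 48 hr at 37 C, 5% CO2. Nuclei were then stained with Hoechst for 40 min and scanned for DNA content.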
KB-V1 MDR tox – kills drug-selected multidrug resistant KB-V1 cells; KB-V1 MDR cells viability, CellTiter-Glo, 72 h; Potency, µM (titrated, usually from 46.1 µM), usual class: cytotoxic; 400,000 tested, 3.4% active; also: % is scaled to controls: 0 for no effect and ±100 for the full control effect; nearly all actives have a fitted effect of over 60% in size
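Drug-selected KB-V1 cells, grown in DMEM lacking phenol red with 10% FBS, receive compound titrations; after three days at 37 degrees C, surviving cell ATP is quantified by CellTiter-Glo luminescence and responses normalized and curve-fitted.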
HT1080 IDH1KD tx – HT-1080 IDH1 knockdown cell toxicity (counter line). HT-1080 IDH1 knockdown viability, ATP luminescence, 48 h. Potency, µM (highest dose often 46.1 µM), without a hit: at the highest dose activity, negative = toxicity, most hits filed as cytotoxic. 360,000 tested, 2% active;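 also: 0% = DMSO wells and -100% = cell-free medium wells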
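CellTiter-Glo luminescence after 48 h compound exposure at 37 degrees C of IDH1-knockdown HT-1080 cells in 5% FBS RPMI. %Activity scaled between DMSO wells and cell-free media wells, with curves fitted and assigned curve classes.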
KB-3-1 tox – KB-3-1 parental cell cytotoxicity; KB-3-1 viability, CellTiter-Glo ATP luminescence, 72 h; Potency, µM (top dose mostly 46.1 µM), usual class: cytotoxic; 400,000 tested, 1.4% active; AID 1347075; also: % is scaled to controls: 0 for no effect and ±100 for the full control effect; nearly all actives have a fitted effect of over 60% in size
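KB-3-1 parental drug-naive adenocarcinoma cells in DMEM/10% FBS, incubated 72 h at 37 C with pin-transferred compounds across a concentration series. Viability by CellTiter-Glo luminescence; concentration-response curves fitted after normalization.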
HT1080-NT tox – kills 2HG-producing HT-1080-NT fibrosarcoma cells; HT-1080-NT fibrosarcoma viability, CellTiter-Glo ATP luminescence, 48 h; Potency, µM (doses to about 46.1 µM), without a hit: at the top dose activity, negative = less viability, actives largely listed as cytotoxic; 360,000 tested, 1.6% active;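 also: NT is the 2HG producing partner of a matched IDH1 knockdown line; 0% = DMSO-treated cells and -100% = media-only wells without cells; nearly all actives have a fitted effect of over 55% in size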
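Compounds were tested in concentration-response format on HT-1080-NT cells for 48 hours at 37 degrees C. Cell viability came from CellTiter-Glo luminescence; curves were classified by r2, response magnitude and activity.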
MCF10A rerep – DNA re-replication induction in MCF 10a cells | AID 624296 | Potency, µM (titrated, usually from 46.1 µM), inactives show at the top dose activity, positive = re-replication, hits mostly activators | MCF 10A DNA re-replication, Hoechst nuclear intensity, 48 h | 350,000 tested, 2.9% active; also: % of control where 0% means no effect; nearly all actives have a fitted effect of over 50% in size
Active calls of the source: *; i = inactive; ? = inconclusive; nt = not tested or not shown; ! = not confirmed by another sample; [ ] = another dose, or the depositor's remark. The list is not random: actives were taken first. Their share in the collection is about 7.9%. Calls follow the shape of the dose curve; as a rule, active = well fitted curve in the direction sought with a large enough effect; inconclusive = small, poorly fitted or top-dose-only effect, or another doubt; inactive = no such curve, though single readings can be large; an effect the other way counts as inactive or inconclusive. Potency is read from the fitted curve at half-maximal effect.

SMILES | SW480 rerep | KB-V1 MDR tox | HT1080 IDH1KD tx | KB-3-1 tox | HT1080-NT tox | MCF10A rerep
COc1ccc(CC(=O)Nc2ccc(-c3cn4ccc(C)cc4n3)cc2)cc1 | ? | ? | ? | i | 15µM* | ?
COc1cccc(-c2cc(C(=O)NCC3CCCO3)c3ccccc3n2)c1 (stereo not given) | -48% | 12µM* | 7% | i | 6% | 14%
O=C(Cn1nc(-c2ccc(Cl)cc2)ccc1=O)NCCc1ccccc1 | nt | i | nt | i | nt | nt
Cc1cc(NC(=O)c2cccc(S(=O)(=O)N(C)C)c2)n(-c2ccccn2)n1 | 20% | 9.2µM* | -10% | i | 0% | ?
NC(=S)N/N=C1\CCSc2ccc(Cl)cc21 | 18µM* | ? | -7% | i | -11% | -2%
C[C@@H]1CN([C@H](C)CO)C(=O)CCCn2nncc2CO[C@H]1CN(C)Cc1ccc2c(c1)OCO2 | nt | ? | 10% | i | 6% | nt
N#Cc1nc(-c2ccc(Cl)cc2)oc1NCc1ccco1 | -5% | i | -15% | i | -5% | 15µM*
COc1ccccc1C(=O)NCC(c1cccs1)N1CCc2ccccc21 (stereo not given) | 14% | ? | -15% | ? | -1% | 18µM*
O=C(CSC1=N/C(=C/c2ccc(Cl)c(Cl)c2)C(=O)N1c1ccccc1F)NC1CC1 | ? | 15µM* | -8% | i | 0% | 15µM*
COc1cccc2cc(C(=O)NCCc3ccccc3)oc12 | -3% | i | 1% | i | 1% | -1%
CC(=O)Nc1ccc(NC(=O)C(C)OC(=O)CCC2CCCC2)cc1 (stereo not given) | -249% | i | 14% | i | 7% | -1%
O=C(COc1ccc(Cl)cc1)NCCCNC(=O)c1cccnc1 | -1% | i | ? | i | ? | 3%
CN(C)c1cccc(C(=O)NNC(=O)C23CC4CC(CC(C4)C2)C3)c1 | -8% | i | 2% | i | 7% | 12%
CC(C)Oc1ccc(Cl)cc1Nc1nc(NCCO)nc(N2CCCC2)n1 | ? | ? | nt | i | nt | 23µM*
COc1cccc(CC(NC(C)=O)C(=O)NC2CCN(c3c(Cc4ccccc4)c(C)nc4ncnn34)CC2)c1 (stereo not given) | 23µM*! | i | -2% | ? | 5% | ?
COc1ccccc1/C=C/C(=O)OCC(=O)Nc1cc(C(F)(F)F)ccc1N1CCOCC1 | 9.2µM* | ? | ? | ? | ? | ?
COc1ccc2nc(SCC(=O)N(C)C3CCCCC3)[nH]c2c1 | 2% | 21µM* | 2% | i | 4% | 0%
O=C(c1ccncc1)N1CCN(CCc2ccccc2)CC1 | ? | i | 2% | i | -3% | 18µM*
Cc1ccc(C(=O)Nc2ccc(NC(=O)c3cccs3)cc2)cc1[N+](=O)[O-] | -4% | i | 7% | i | 26% | 1%
CCN(CC)CCNC(=O)Cn1ncc2c3ccccc3n(Cc3ccc(Cl)cc3)c2c1=O | nt | ? | nt | i | nt | nt
O=C(O)CCCCNCc1ccccc1 | -1% | i | -2% | i | 8% | -5%
O=[N+]([O-])c1ccc(COc2ccc(-c3[nH]ncc3-c3ccc(Cl)cc3)c(O)c2)cc1 | ? | i | 23µM* | i | ? | 23µM*
CC(=O)c1ccc(N2CCN(C(=O)c3cc(-c4ccncc4)nc4ccc(Cl)cc34)CC2)cc1 | -4% | 9.2µM* | 1% | i | -2% | 1%
CCCCCCC(=O)N/N=C/c1ccc(Br)cc1 | ? | i | 9% | i | 9% | ?
CCOc1ccc(NC(=O)CN(c2ccc(C)cc2)S(=O)(=O)c2cccs2)cc1 | nt | i | nt | i | nt | nt
SMILES | SW480 rerep | KB-V1 MDR tox | HT1080 IDH1KD tx | KB-3-1 tox | HT1080-NT tox | MCF10A rerep
C[C@H]1CN([C@@H](C)CO)C(=O)c2cc(C#CC3(O)CCCC3)cnc2O[C@H]1CN(C)C(=O)C1CC1 | nt | i | -1% | i | 13% | nt
Cc1ccc(C(=O)N(CC(=O)NC2CCCC2)c2ccccc2C)s1 | 1% | i | 2% | i | 12% | 2%
O=C(Nc1nc2ccc(SC(F)F)cc2s1)c1ccc(NS(=O)(=O)c2ccc(F)c(F)c2)cc1 | -3% | ? | ? | i | ? | 18µM*
Cc1ccc(C(=O)N(CC(=O)NC2CCCC2)Cc2cccs2)s1 | -5% | 5.8µM* | 11% | i | 9% | 0%
COc1ccc(-c2noc(CCCCC(=O)N3CCN(c4cc(C)ccc4C)CC3)n2)cc1 | -12% | ? | -29% | ? | -22% | 16%
COc1cc(Cl)c(CNC[C@H]2O[C@@H](n3cnc4c(N)ncnc43)[C@H](O)[C@@H]2O)c(Cl)c1O | -8% | i | 0% | i | -1% | 7.3µM*
CCn1ccnc1C(O)c1ccccc1OC (stereo not given) | 18µM* | i | 3% | i | -2% | 13µM*
O=C(Nc1ccc2nc3n(c(=O)c2c1)CCCCC3)C(=O)Nc1ccccc1F | nt | i | nt | i | nt | nt
CCNC(=O)N(CC)C[C@H]1N[C@@](C)(C(=O)OC)[C@H]2C(=O)N(Cc3ccccc3)C(=O)[C@@H]12 | 0.23µM* | i | -1% | i | 0% | -5%
Cc1ccc(S(=O)(=O)Nc2c(C)cc([N+](=O)[O-])cc2C)cc1 | -4% | i | 0% | i | -2% | -3%
Cc1ccc(-n2c(Cc3ccccc3)nnc2SCc2nc(-c3cccs3)no2)cc1C | nt | i | nt | i | nt | nt
O=C(/C=C/c1cccc(Cl)c1)OCC(=O)c1ccc[nH]1 | nt | i | 19% | i | 19% | nt
Cc1nnc(NC(=O)c2nc(S(=O)(=O)Cc3ccccc3C)ncc2Cl)s1 | ? | ? | ? | ? | 18µM* | 2.6µM*
CC(C)CNC(=O)c1cccc(NC(=O)Cc2ccc(Br)cc2)c1 | 1.5µM* | 3.3µM* | -1% | ? | 2% | 2%
Cc1nn(C)cc1C(C(=O)NC1CCCCC1)N(C(=O)Cn1nnc2ccccc21)c1ccc(F)cc1 (stereo not given) | ? | i | 17% | i | -1% | 26µM*
CN1CCN(C2=C(NS(=O)(=O)c3cccs3)C(=O)c3ccccc3C2=O)CC1 | ? | ? | ? | ? | ? | 0%
